POLH inh = DNA polymerase eta (human) inhibition; Q9Y253; recombinant Pol eta, fluorescent DNA replication assay; Potency, µM (doses to about 114 µM), for the others: at the highest dose activity change, negative = inhibition, usual class: inhibitors; 1.2% of 390,000 active; also: % is scaled to controls: 0 for no effect and ±100 for the full control effect
Target sequence (Q9Y253 whole entry, looked up): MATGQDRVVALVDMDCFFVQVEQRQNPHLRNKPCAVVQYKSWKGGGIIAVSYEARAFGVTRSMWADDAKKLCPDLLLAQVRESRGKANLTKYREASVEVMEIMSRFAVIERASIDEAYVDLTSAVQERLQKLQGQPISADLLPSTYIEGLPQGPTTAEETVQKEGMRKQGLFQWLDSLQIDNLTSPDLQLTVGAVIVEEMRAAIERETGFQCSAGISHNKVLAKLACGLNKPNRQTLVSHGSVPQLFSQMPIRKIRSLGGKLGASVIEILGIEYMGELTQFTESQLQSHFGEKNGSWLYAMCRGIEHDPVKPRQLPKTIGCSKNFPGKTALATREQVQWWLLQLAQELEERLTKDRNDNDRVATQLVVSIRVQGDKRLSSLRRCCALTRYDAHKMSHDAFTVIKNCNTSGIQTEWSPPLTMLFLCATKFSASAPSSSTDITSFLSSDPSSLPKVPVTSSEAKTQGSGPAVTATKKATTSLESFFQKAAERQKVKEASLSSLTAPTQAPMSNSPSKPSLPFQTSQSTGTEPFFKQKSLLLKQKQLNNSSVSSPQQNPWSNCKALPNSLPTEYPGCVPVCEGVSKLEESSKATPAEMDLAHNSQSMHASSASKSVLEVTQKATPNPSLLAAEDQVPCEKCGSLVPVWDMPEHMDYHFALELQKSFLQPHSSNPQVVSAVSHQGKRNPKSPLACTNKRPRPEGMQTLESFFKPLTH
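Fluorescent replication assay: 50 nM final substrate added after a 15 min room-temperature compound preincubation with 10 nM enzyme. Signal taken at 0 min and again at 10 min.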
POLB inh = blocks human DNA polymerase beta activity; Potency, µM (doses to about 114 µM), for the others: at the highest dose activity change, negative = inhibition, most hits filed as inhibitors; Pol beta primer extension/strand displacement, fluorescence kinetic; AID 485314; 1.3% of 340,000 active; P06746; also: % is scaled to controls: 0 for no effect and ±100 for the full control effect
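Values derive from four-parameter Hill fits of normalized kinetic data: reads at 0 and 10 min following addition of 50 nM substrate to 10 nM Pol beta preincubated 15 min with compound.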
WRN inhibitor = inhibitors of human WRN helicase; Q14191; WRN helicase unwinding, fluorescent forked duplex, kinetic; Potency, µM (highest dose often 114 µM), for the others: at the highest dose activity change, negative = inhibition, actives largely listed as inhibitors; 0.46% of 360,000 active; also: % is scaled to controls: 0 for no effect and ±100 for the full control effect; nearly all actives have a fitted effect of over 55% in size
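Fluorescence dequenching readout, ex 525 nm/em 598 nm, kinetic mode: forked duplex DNA (100 nM final) with adjacent fluorophore and quencher unwound by WRN (20 nM final) with 2 mM ATP. Compound preincubation 15 min, room temperature.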
POLI inh = blocks human DNA polymerase iota activity; Q9UNA4; Pol iota fluorescent replication assay, 10 min; Potency, µM (highest dose often 115 µM), for the others: at the top dose activity, negative = inhibition, most hits filed as inhibitors; 1% of 390,000 active; AID 588590
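Pol iota at 10 nM preincubated 15 min with compounds at room temperature; reaction started with fluorescent substrate, 50 nM final. Fluorescence read kinetically at 0 and 10 min; buffer-only wells as negative control.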
Pol kappa inh = blocks human DNA polymerase kappa activity; purified Pol kappa, fluorescent DNA synthesis assay, 10 min; Potency, µM (highest dose often 107 µM), for inactives: at the highest dose activity, negative = inhibition, usual class: inhibitors; 0.53% of 400,000 active; Q9UBT6; also: % is scaled to controls: 0 for no effect and ±100 for the full control effect
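50 nM final substrate added after 15 min RT preincubation of 10 nM Pol kappa with compound; fluorescence read at 0 and 10 min.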
The depositor's hits bear a star; ? = inconclusive; / = no result shown; ! = not active in a repeat; [ ] = remark or other dose. Only some compounds are listed: those with a hit (about 2.3% of all), similar ones and a draw of the others. Calls follow the shape of the dose curve; as a rule, active = well fitted curve in the direction sought with a large enough effect; inconclusive = small, poorly fitted or top-dose-only effect, or another doubt; inactive = no such curve, though single readings can be large; an effect the other way counts as inactive or inconclusive. Potency is read from the fitted curve at half-maximal effect.

SMILES | POLH inh | POLB inh | WRN inhibitor | POLI inh | Pol kappa inh
NC(CO)C(=O)NNCc1ccc(O)c(O)c1O (stereo unspecified) | 1% | ? | -2%[11.6 µM] | 32µM* | 2%[60.1 µM]
O=C(NCc1ccccn1)C1CCN(S(=O)(=O)c2cnc[nH]2)CC1 | 18µM* | 3% | -22% | ? | ?
O=c1c2ccccc2cnn1Cc1nnc(-c2cccs2)o1 | -7% | 45µM* | 8% | ? | -9%
CCCCn1c(=O)[nH]c2nc3cc(N)ccc3nc2c1=O | -10% | 5.6µM* | 50µM* | 1.3µM* | -8%
CCNc1ccc(Br)cc(C(=O)/C=C/c2c(Cl)cccc2Cl)c1=O | 18µM* | 8.9µM* | ? | 4.5µM* | ?
COc1ccc(-c2c[n+]3c4n2CCCCC4=C(c2ccccc2)C3)cc1 | 0% | 11µM* | -2% | 9% | -6%
CCOc1cc2c(C#N)c(N3CCCC3)nc(N)c2c(N)n1 | -4% | / | 8% | 21% | -7%
CN(C)c1ccc(/C=C/c2ccnc3ccc(Cl)cc23)cc1 | / | / | / | -7% | -4%
Cc1oc2c(c1C(=O)O)C(=O)c1ccccc1C2=O | -29% | 3% | 3% | ? | -17%
Nc1c(N)c2ccccc2oc1=O | -13% | 2% | -16% | 35% | 3%
CCCC1=NN2C(=N)/C(=C\c3ccc(OCCOc4ccc(NC(C)=O)cc4)c(OC)c3)C(=O)N=C2S1 | 79µM* | ? | 3%[11.6 µM] | 62% | -13%
O=C(CSc1nc(-c2cccs2)nc2cc(=O)[nH]n12)Nc1ccccc1Cl | -27% | -24% | / | ? | -37%
CCCCCCc1cc2cc(C(N)=O)c(=N)oc2cc1O | / | 32µM* | / | / | /
O=C(O)c1ccc2c(c1)C(=O)/C(=C/c1ccccc1)C2=O | 2.8µM* | -23% | ? | ? | 25µM*
C#CCOCCOCCOCCNc1nc(N2CCN(C(=O)CCCCCCCCCCNC(=O)[C@H](CCCCN)n3cc(CCO)nn3)CC2)nc(N2CCN(C(=O)CCCCCCCCCCNC(=O)[C@H](CCCCN)n3cc(C[C@@H](C)CC)nn3)CC2)n1 | 79µM* | / | 50µM* | ? | -25%
CCCCCCCCCCCCCCCCn1cc[n+](Cc2ccccc2)c1C | / | / | / | / | -15%[60.1 µM]
Nc1ccccc1N=c1ssnc1Cl | -22% | -5% | -3% | ? | -1%
O=C(O)c1cc(=O)n(Cc2ccccc2)c(=O)[nH]1 | -9% | -25% | 13% | 96% | 8%
COc1ccc(C(=O)COC(=O)CCNS(=O)(=O)c2ccccc2)c(OC)c1 | ? | / | 0%[11.6 µM] | 50µM* | -22%
C=CCOc1c(OC)cc(/C=N/Nc2cccc(C(=O)O)c2)c(Br)c1Br | ? | 50µM* | -24% | -16% | ?
COc1ccc(C(=O)N2CCN(c3ccccc3OC)CC2)cc1 | 0% | 1% | 2% | 12% | -4%
CCc1nnc(NS(=O)(=O)c2ccc(NC(=O)/C=C/c3ccc(OC)cc3OC)cc2)s1 | ? | 56µM* | ? | ? | ?
Cc1cccc(OCC(=O)Nc2cc(C)c(O)c(-c3nc4ccccc4o3)c2)c1 | / | / | / | 25% | -5%
COc1ccc(-n2c(=O)c3c4c(sc3n(CC(=O)Nc3cc(C)[nH]n3)c2=O)CCC4)c(OC)c1 | -2% | -5% | -3% | 79µM* | 0%
O=C(C1=C(O)C(=O)N(c2nc3ccc(Cl)cc3s2)C1c1ccco1)c1ccco1 (stereo unspecified) | 20µM* | / | 50µM* | 7.9µM* | 40µM*
SMILES | POLH inh | POLB inh | WRN inhibitor | POLI inh | Pol kappa inh
CCOc1cccc(=O)c2c(C)n(Cc3ccccc3)c(C)c12 | -20% | ? | 2% | 29% | -10%
Nc1c2c(=O)[nH]c(O)cc2nn1-c1ccccc1 | 50µM* | / | -2%[11.6 µM] | 8.9µM* | ?
Cc1cc(Br)ccc1OCC(=O)NNC(=O)C(=O)Nc1ccccc1 | -16% | 28µM* | -23% | ? | -19%
COc1ccccc1/C=C/c1nc2ccccc2[nH]1 | / | / | / | -6% | -10%
Nc1c(C(=O)O)ccc2c1C(=O)c1ccccc1C2=O | -29% | ? | ? | ? | -13%
O=C(CSc1nnc(-c2ccccc2)o1)c1nnc(-c2ccccc2)o1 | 20µM* | -24% | -22% | -24% | -14%
O=c1cc(CN2CCN(c3ccccc3O)CC2)nc2sccn12 | 20µM* | ? | -31% | 45µM* | -12%
COc1ccc(-n2c(=O)c3c4c(sc3n(CC(=O)C(C)(C)C)c2=O)CCCC4)c(OC)c1 | -18% | 7% | / | 13% | 0%
Cc1ccc(-n2c3nc(=O)[nH]c(=O)c-3cc3cc([N+](=O)[O-])ccc32)cc1 | 45µM* | 49% | ? | ? | -4%
O=C(Nc1cccc(Cl)c1)Nc1nnc(-c2ccncc2)s1 | ? | 40µM* | -11% | ? | -10%
O=[N+]([O-])c1ccc(O)c(/C=N/n2cnc3ccccc32)c1 | -18% | 1% | -5% | 4% | -10%
O=S(=O)(c1cccs1)N1CCN(c2nc(-c3cccs3)nc3ccccc23)CC1 | / | / | / | -4% | 17%
CCCN1CNc2c(c(=O)[nH]c(=S)n2CCc2ccccc2OC)C1 | / | / | / | 9% | 5%
O=C(CSc1nc(-c2ccccc2)nc2ccccc12)Nc1cccc(C(=O)O)c1 | 35µM* | 0% | -14%[11.6 µM] | ? | 1%
COc1ccc(-c2cn3c(n2)sc2cc(C(=O)NC(C)C45CC6CC(CC(C6)C4)C5)ccc23)cc1 (stereo unspecified) | -11% | 2% | / | 20% | -1%
COc1ccc(/C=c2\[nH]c(=O)/c(=C/c3ccc(OC)cc3)[nH]c2=O)cc1 | / | / | / | 20% | 11%
O=C(C[n+]1cccc(Br)c1)c1ccc(Br)cc1 | / | / | / | ? | -35%
O=C1C=C(c2ccccc2)CC(c2cccs2)C1n1cnc([N+](=O)[O-])c1 (stereo unspecified) | ? | 50µM* | -8% | -20% | -15%
COc1ccc(-c2cc3nc(C)cc(-c4ccc(OC)cc4)n3n2)cc1 | -16% | 11% | -3% | 0% | -8%
O=C(c1ccc2ccccc2c1)N1CCN(S(=O)(=O)/C=C/c2ccccc2)CC1 | -17% | 7% | 0% | 16% | -5%
CCc1ccc(-c2cc3c(N4CCN(c5ccccc5)CC4)nccn3n2)cc1 | -16% | -16% | / | 1% | 0%
CSCC[C@H](NC(=O)[C@H](CC(C)C)N1CCC(NC(=O)[C@@H](NC(=O)[C@H](Cc2ccccc2)NC(=O)[C@H](CO)NC(=O)[C@H](CC(=O)O)NC(=O)[C@@H](N)CCCCN)C(C)C)C1=O)C(N)=O (stereo partly specified) | / | / | / | / | -6%[60.1 µM]
NNC(=S)NCc1ccco1 | -9% | 0% | -13% | 20µM* | -30%
COC(=O)c1ccc2c(c1)C(C)(C)C(/C=C/c1ccc(OC)c(OC)c1OC)=[N+]2C | -3% | ? | 50µM* | ? | ?
O=C(NN1C(=O)c2ccc3c4c(ccc(c24)C1=O)CC3)c1ccc(Br)cc1 | -2% | 3% | -7% | 5% | ?
COc1cc(NC(=O)c2cnc(N)s2)cc(C(=O)Nc2cccc(C(F)(F)F)c2)c1 | -9% | 2% | -7% | 2.2µM* | -12%
